Compounds with a hit are over-represented: about 3% of the library has one in this group of screens.
PMP22 txn: modulators of PMP22 gene transcription in S16 Schwann cells | S16 Pmp22-F2sN Schwann cells, FLuc/NLuc coincidence luminescence, 24 h | Potency, µM (top dose mostly 57.5 µM), for the others: top-dose activity change, negative = inhibition, hits mostly inhibitors | 43,000 compounds, 2% hits; active = clear falling dose curves in both reporters; inconclusive = both reporters move, but less clearly or upward; inactive = either reporter flat; the % is the NLuc reporter signal
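Reporter cells (S16 Pmp22-F2sN, 500–1,000 per well) exposed to compounds for 24 h, 37C, 5% CO2; lysis with FLuc read after 10 min, then Stop&Glo and NLuc read after 10 min.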
pS6 MEF inh: reduces mTORC1 signaling in Tsc2 and p53 null MEF cells | Tsc2-/- p53-/- MEF, phospho-rpS6 immunofluorescence/PI, 24 h | 44,000 compounds, 0.78% hits | Potency, µM (titrated, usually from 38.3 µM), for the others: at the highest dose activity change, negative = inhibition, most hits filed as inhibitors;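 note: plate controls were DMSO for no effect and rapamycin for full effect; nearly all actives have a fitted effect of over 50% in size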
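Tsc2-/-, p53-/- MEFs (empty-vector stable line) in DMEM + 10% FBS were treated with compounds 24 h at 37 degree Celsius, fixed, and immunostained for phospho-rpS6 (Alexa-488) with propidium iodide counterstain. Laser-scanning cytometry gave % positive cells, normalized against 7.5 nM rapamycin and DMSO.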
OvCa metastasis: ovarian cancer metastasis inhibition, 3D TME model; SKOV3ip1-GFP adhesion/invasion on 3D omental model, fluorescence; 46,000 compounds, 0.1% hits; Potency, µM (titrated, usually from 45.8 µM), without a hit: at the top dose activity change, negative = inhibition, hits mostly inhibitors;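 note: plate controls were DMSO wells for no effect and tomatine positive control wells for full effect; nearly all actives have a fitted effect of over 65% in size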
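A 3D layer of primary human omental fibroblasts, mesothelial cells, fibronectin and collagen I, grown 48 hr, received SKOV3ip1-GFP cells in serum-free medium plus compounds at 0.36-46 umol/L. After 2 hr RT and 16 hr 37 C, fixed adherent GFP cells were counted; normalized to DMSO and tomatine.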
p53null 32C tox: kills p53 null cells at the permissive temperature. 55,000 compounds, 0.62% hits. H1299-neo p53 null cells, ATP luminescence, 24 h, 32C. Potency, µM (highest dose often 46.1 µM), for the others: at the highest dose activity change, negative = cytotoxicity, hits mostly cytotoxic;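 note: 0% = DMSO only and -100% = full killing by 100 µM tamoxifen; nearly all actives have a fitted effect of over 55% in size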
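We seeded p53-null H1299-neo cells, incubated them overnight at 37C, and added compounds across a range up to 46 uM. After 24 hours at 32C, ATP reagent was applied for 20 min at room temperature and luminescence recorded.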
S16 viability: toxic to S16 Pmp22-F2sN Schwann cells. 43,000 compounds, 0.48% hits. Potency, µM (series often up to 57.5 µM), for the others: top-dose activity change, negative = cytotoxicity, hits mostly cytotoxic. S16 Pmp22-F2sN Schwann cells viability, CellTiter-Glo, 24 h. AID 1508642; note: nearly all actives have a fitted effect of over 65% in size
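Used to flag compounds lowering reporter output through toxicity, this quantitative HTS measures ATP-based CellTiter-Glo luminescence in S16 Pmp22-F2sN Schwann cells after 24 h compound exposure at 37C.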
p53null 39C kill: kills p53 null cells at the nonpermissive temperature; 55,000 compounds, 0.97% hits; H1299 p53-null (neo) cells, 39C, ATPlite viability, 24 h; AID 904; Potency, µM (doses to about 46.1 µM), without a hit: at the highest dose activity, negative = cell killing, actives largely listed as cytotoxic;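 note: 0% = DMSO only and -100% = full killing by 100 µM tamoxifen; nearly all actives have a fitted effect of over 50% in size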
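Following overnight plating at 37C (600 cells/well), H1299-neo or H1299-p53A138V cells are dosed up to 46 uM. Incubation lasts 24 hr at 39C before ATP detection.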
An asterisk follows results filed as active; i = inactive; ? = inconclusive; . = no result given; [ ] = dose if it differs, or a comment. Unless noted, calls come from the whole dose curve; as a rule, active = well fitted curve in the direction sought with a large enough effect; inconclusive = small, poorly fitted or top-dose-only effect, or another doubt; inactive = no such curve, though single readings can be large; an effect the other way counts as inactive or inconclusive. Unless noted, % is set by controls: 0 for no effect and ±100 for the full control effect; potency is the fitted concentration of half-maximal effect.

SMILES	PMP22 txn	pS6 MEF inh	OvCa metastasis	p53null 32C tox	S16 viability	p53null 39C kill
CCn1c(C(=O)N(C2CC2)C2CC2)cc2c3c(ncn3C)c(Nc3cc(C)n(C)n3)nc21	.	.	-5.2%	.	.	.
Cc1cccc(NC(=O)CSc2nnc(-c3ccccc3C)o2)c1	.	.	.	-20.3%	.	10µM*
COc1ccc(S(=O)(=O)NCC(c2cccs2)S(=O)(=O)c2ccc(C)cc2)cc1F (stereo unspecified)	?	-0.8%	-6.6%	5.1%	?	1.7%
Cc1ccc(N(CC(O)Cn2c3ccccc3c3ccccc32)S(=O)(=O)c2ccc(F)cc2)cc1 (stereo unspecified)	?	?	?	60.9%	?	11.2µM*
CC1CCC(Nc2ncnc3onc(-c4ccc(Cl)cc4)c23)CC1 (stereo unspecified)	-10.5%	-6.0%	-2.5%	1.5%	-1.3%	-16.4%
O=C(CCS(=O)(=O)c1ccccc1)N(Cc1cccnc1)c1nc2ccc(F)cc2s1	10.6µM*	?	?	?	4.47µM*	32.3%
O=C(Nc1cccc(Br)c1)c1cccc(S(=O)(=O)N2CCCCCC2)c1	.	.	-0.9%	.	.	.
Cc1ccc(CN2C(=O)C(=O)c3cc(Br)cc(C)c32)cc1	?	?	12.6µM*	?	?	11.2µM*
NC(=O)c1cccc2[nH]c(-c3ccc([C@H]4CCCN4)cc3F)nc12	.	.	36.0%	.	.	.
CCCCN1C(=O)C(O)(c2c(C)[nH]c3ccccc23)c2cc(Br)ccc21 (stereo unspecified)	?	?	?	-2.8%	-1.7%	?
N#Cc1nc(-c2ccc(COc3ccccc3)o2)oc1NCc1ccccc1	-5.2%	-14.4%	5.4%	-7.3%	1.9%	?
CCCCN1C(=O)C(O)(c2c(C)[nH]c3ccccc23)c2ccccc21 (stereo unspecified)	18.9µM*	?	-8.4%	5.3%	?	-10.1%
Cc1cc(SCc2sc(-c3ccc(C(F)(F)F)cc3)nc2C)ccc1OCC(=O)O	.	.	21.4%	.	.	.
CCOc1ccc(C(=O)Nc2onc3c2CCCC3)cc1	?	2.2%	0.9%	6.31µM*	-1.7%	3.98µM*
CCC1=C[C@@H]2CN(C1)Cc1c([nH]c3ccccc13)[C@@](C(=O)OC)(c1cc3c(cc1OC)N(C)[C@@H]1[C@@](O)(C(=O)OC)[C@H](OC(C)=O)[C@]4(CC)C=CCN5CC[C@]31[C@@H]54)C2	.	.	9.3%	.	.	.
CC(C)COc1ccc(C(=O)NCC2(N3CCN(C)CC3)CCCCC2)cc1	?	16.5µM*	?	-4.6%	?	-14.6%
Cc1ccc(C(=O)CSc2nc3cc(C(=O)NC4CCCC4)ccc3c(=O)n2CC2CCCO2)cc1 (stereo unspecified)	24.1%	6.3%	i	-13.9%	?	-11.1%
COc1ccc(C(=O)Nc2cc(C(C)C)c(O)c(S(=O)(=O)c3ccc(Cl)cc3)c2C)cc1	18.5%	-1.5%	1.4%	2.7%	-6.6%	-12.1%
Cc1nn(-c2ccccc2)c2c1N(CCCC(=O)NCc1ccc(OC(C)C)cc1)C(=O)CS2	?	0.0%	?	-7.0%	10µM*	-12.7%
COc1cc(N2CCC(N3CCN(C)CC3)CC2)ccc1Nc1ncc(Cl)c(Nc2ccccc2S(=O)(=O)C(C)C)n1	.	.	-6.6%	.	.	.
CCCCn1c(=O)n(Cc2ccccc2F)c(=O)c2[nH]c(Cc3ccc(NC(C)=O)cc3)nc21	.	.	-22.4%	.	.	.
Oc1c(C(Nc2ccccn2)c2ccccc2F)ccc2cccnc12 (stereo unspecified)	?	?	0.8%	?	2µM*	3.98µM*
CCOc1ccc(CNC(=O)CSc2nnc(C)c3c(C)n(-c4ccccc4)nc23)cc1	-23.1%	-0.1%	-12.7%	22.2%	10.4%	25.1µM*
